In the supplement of paper PMC11732987, “Enantioselective OTUD7B fragment discovery through chemoproteomics screening and high-throughput optimisation” (Communications Chemistry, 2025):

What was measured:
Test in all cases: log2 ratio of Biotin-Ahx-Ub-VS probe labelling (fragment/DMSO); higher = less target engagement (more negative = stronger competition), active = hit call of the paper (q ≤ 0.05, log2 ratio ≤ -1)
Settings in all cases: compound concentration: 200 uM; treatment time: 3 h
[1] = target: USP34 (UniProt Q70CQ2)
In short: (§1)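 Labelled DUBs were enriched with NeutrAvidin, digested with LysC and trypsin, and run by diaPASEF LC-MS/MS. The labelling used Biotin-Ahx-Ub-VS at 0.5 µM final for 1 h on HEK293T lysate (495 µg per sample) previously treated in triplicate with fragment at 200 µM or vehicle for 3 h. Values are average log2 fragment/vehicle ratios by unpaired t-test on global-median-normalised Spectronaut quantities of proteins with ≥2 unique peptides.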

[2] = target: T1, USP36 (UniProt Q9P275)
T1 sequence (whole entry): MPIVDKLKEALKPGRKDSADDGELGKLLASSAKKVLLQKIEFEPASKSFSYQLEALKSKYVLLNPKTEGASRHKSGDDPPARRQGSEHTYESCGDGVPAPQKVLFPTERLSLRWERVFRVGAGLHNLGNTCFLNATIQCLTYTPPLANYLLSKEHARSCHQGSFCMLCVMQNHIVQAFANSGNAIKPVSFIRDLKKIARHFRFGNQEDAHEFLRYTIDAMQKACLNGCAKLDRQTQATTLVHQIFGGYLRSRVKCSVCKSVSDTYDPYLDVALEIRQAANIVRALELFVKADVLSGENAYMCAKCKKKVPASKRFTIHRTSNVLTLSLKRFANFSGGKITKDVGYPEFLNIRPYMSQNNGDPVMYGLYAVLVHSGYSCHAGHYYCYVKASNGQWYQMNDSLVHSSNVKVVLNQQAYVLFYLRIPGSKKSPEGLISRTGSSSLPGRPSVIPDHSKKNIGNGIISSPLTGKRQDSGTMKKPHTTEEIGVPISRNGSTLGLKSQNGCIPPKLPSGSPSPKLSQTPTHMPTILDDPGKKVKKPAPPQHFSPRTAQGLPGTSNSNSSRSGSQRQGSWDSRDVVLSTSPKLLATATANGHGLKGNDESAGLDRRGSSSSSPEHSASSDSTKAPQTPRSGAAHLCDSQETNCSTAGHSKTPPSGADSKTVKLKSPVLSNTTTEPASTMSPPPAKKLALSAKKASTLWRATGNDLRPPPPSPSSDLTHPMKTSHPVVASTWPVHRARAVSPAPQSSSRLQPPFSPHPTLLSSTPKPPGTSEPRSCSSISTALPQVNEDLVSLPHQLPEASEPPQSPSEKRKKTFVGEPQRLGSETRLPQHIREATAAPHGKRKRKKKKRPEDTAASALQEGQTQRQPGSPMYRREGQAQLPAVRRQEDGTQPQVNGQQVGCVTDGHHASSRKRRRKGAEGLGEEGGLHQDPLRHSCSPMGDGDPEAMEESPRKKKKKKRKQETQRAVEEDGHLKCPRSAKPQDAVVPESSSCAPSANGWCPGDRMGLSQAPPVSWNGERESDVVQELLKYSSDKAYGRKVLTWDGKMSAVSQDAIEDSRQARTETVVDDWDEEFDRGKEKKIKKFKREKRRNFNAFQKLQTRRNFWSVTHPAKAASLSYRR
In short: as §1

[3] = target: T2, USP38 (UniProt Q8NB14)
T2 sequence (whole entry): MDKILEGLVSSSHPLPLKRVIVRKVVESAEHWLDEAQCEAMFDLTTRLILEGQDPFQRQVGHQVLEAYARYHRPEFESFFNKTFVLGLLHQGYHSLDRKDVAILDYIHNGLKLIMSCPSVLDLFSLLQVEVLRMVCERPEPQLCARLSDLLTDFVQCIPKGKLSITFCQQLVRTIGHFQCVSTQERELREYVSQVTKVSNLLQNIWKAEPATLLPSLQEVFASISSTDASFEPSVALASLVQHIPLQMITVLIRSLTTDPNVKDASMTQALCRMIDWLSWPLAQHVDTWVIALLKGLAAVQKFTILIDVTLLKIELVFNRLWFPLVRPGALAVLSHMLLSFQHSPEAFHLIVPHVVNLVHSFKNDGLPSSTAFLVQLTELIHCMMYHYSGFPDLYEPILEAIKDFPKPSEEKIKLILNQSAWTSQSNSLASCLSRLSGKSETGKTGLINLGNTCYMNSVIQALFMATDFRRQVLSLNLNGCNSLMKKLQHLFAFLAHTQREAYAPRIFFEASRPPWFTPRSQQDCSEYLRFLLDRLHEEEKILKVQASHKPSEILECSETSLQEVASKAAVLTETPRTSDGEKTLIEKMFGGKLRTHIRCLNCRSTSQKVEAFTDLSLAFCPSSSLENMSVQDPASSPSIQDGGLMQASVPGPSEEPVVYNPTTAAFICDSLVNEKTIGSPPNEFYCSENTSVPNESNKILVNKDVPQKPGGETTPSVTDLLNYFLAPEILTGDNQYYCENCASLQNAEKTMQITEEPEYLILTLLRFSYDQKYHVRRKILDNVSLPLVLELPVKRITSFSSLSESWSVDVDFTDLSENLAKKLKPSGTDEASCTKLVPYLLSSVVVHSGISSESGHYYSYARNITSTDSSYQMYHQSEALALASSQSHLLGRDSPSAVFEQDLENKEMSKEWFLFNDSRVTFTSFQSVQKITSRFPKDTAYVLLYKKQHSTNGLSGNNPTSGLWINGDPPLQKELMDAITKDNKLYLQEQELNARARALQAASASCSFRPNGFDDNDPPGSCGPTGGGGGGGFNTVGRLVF
In short: as §1

[4] = target: T3, USP39 (UniProt Q53GS9)
T3 sequence (whole entry): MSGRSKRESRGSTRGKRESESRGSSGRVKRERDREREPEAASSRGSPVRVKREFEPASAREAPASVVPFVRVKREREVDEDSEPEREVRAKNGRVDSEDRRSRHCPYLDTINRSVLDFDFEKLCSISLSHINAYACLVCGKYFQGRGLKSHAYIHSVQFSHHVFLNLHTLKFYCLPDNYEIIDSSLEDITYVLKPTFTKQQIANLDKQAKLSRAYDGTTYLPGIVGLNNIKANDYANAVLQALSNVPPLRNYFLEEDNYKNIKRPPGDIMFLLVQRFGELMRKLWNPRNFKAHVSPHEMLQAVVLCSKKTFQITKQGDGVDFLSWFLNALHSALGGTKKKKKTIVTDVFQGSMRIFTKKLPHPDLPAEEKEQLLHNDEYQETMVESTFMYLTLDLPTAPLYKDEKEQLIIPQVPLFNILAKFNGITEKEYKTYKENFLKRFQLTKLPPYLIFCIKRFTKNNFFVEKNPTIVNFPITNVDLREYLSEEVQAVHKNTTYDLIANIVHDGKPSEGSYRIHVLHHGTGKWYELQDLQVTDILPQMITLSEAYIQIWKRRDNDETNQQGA
In short: as §1

[5] = target: T4, USP4 (UniProt Q13107)
T4 sequence (whole entry): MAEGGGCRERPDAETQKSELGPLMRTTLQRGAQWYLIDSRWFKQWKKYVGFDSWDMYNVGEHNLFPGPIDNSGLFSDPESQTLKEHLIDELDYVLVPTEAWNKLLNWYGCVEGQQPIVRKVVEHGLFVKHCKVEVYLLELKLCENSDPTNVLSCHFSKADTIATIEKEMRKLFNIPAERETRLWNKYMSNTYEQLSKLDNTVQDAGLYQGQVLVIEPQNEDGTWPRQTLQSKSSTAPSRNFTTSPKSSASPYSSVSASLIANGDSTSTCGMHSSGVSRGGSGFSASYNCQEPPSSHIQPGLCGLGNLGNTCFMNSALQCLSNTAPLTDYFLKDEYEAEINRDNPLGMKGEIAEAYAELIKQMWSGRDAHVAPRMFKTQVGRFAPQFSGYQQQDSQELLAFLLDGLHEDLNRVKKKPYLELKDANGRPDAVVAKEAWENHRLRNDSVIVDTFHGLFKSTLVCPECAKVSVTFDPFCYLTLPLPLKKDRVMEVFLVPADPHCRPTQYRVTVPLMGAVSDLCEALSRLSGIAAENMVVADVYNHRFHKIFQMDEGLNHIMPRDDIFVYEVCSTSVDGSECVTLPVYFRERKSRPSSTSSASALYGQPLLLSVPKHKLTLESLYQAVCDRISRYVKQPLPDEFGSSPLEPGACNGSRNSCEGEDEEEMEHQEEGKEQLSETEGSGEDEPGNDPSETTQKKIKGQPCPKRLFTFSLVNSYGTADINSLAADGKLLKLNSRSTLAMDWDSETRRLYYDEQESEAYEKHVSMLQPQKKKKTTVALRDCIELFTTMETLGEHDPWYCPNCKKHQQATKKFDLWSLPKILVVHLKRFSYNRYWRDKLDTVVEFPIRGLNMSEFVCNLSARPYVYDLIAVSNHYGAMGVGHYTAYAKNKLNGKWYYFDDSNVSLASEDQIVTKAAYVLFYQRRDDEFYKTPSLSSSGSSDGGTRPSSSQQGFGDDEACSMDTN
In short: as §1

Measured: log2 ratio of Biotin-Ahx-Ub-VS probe labelling

Chain of USP34 (Q70CQ2 whole entry, the tested form may be a part): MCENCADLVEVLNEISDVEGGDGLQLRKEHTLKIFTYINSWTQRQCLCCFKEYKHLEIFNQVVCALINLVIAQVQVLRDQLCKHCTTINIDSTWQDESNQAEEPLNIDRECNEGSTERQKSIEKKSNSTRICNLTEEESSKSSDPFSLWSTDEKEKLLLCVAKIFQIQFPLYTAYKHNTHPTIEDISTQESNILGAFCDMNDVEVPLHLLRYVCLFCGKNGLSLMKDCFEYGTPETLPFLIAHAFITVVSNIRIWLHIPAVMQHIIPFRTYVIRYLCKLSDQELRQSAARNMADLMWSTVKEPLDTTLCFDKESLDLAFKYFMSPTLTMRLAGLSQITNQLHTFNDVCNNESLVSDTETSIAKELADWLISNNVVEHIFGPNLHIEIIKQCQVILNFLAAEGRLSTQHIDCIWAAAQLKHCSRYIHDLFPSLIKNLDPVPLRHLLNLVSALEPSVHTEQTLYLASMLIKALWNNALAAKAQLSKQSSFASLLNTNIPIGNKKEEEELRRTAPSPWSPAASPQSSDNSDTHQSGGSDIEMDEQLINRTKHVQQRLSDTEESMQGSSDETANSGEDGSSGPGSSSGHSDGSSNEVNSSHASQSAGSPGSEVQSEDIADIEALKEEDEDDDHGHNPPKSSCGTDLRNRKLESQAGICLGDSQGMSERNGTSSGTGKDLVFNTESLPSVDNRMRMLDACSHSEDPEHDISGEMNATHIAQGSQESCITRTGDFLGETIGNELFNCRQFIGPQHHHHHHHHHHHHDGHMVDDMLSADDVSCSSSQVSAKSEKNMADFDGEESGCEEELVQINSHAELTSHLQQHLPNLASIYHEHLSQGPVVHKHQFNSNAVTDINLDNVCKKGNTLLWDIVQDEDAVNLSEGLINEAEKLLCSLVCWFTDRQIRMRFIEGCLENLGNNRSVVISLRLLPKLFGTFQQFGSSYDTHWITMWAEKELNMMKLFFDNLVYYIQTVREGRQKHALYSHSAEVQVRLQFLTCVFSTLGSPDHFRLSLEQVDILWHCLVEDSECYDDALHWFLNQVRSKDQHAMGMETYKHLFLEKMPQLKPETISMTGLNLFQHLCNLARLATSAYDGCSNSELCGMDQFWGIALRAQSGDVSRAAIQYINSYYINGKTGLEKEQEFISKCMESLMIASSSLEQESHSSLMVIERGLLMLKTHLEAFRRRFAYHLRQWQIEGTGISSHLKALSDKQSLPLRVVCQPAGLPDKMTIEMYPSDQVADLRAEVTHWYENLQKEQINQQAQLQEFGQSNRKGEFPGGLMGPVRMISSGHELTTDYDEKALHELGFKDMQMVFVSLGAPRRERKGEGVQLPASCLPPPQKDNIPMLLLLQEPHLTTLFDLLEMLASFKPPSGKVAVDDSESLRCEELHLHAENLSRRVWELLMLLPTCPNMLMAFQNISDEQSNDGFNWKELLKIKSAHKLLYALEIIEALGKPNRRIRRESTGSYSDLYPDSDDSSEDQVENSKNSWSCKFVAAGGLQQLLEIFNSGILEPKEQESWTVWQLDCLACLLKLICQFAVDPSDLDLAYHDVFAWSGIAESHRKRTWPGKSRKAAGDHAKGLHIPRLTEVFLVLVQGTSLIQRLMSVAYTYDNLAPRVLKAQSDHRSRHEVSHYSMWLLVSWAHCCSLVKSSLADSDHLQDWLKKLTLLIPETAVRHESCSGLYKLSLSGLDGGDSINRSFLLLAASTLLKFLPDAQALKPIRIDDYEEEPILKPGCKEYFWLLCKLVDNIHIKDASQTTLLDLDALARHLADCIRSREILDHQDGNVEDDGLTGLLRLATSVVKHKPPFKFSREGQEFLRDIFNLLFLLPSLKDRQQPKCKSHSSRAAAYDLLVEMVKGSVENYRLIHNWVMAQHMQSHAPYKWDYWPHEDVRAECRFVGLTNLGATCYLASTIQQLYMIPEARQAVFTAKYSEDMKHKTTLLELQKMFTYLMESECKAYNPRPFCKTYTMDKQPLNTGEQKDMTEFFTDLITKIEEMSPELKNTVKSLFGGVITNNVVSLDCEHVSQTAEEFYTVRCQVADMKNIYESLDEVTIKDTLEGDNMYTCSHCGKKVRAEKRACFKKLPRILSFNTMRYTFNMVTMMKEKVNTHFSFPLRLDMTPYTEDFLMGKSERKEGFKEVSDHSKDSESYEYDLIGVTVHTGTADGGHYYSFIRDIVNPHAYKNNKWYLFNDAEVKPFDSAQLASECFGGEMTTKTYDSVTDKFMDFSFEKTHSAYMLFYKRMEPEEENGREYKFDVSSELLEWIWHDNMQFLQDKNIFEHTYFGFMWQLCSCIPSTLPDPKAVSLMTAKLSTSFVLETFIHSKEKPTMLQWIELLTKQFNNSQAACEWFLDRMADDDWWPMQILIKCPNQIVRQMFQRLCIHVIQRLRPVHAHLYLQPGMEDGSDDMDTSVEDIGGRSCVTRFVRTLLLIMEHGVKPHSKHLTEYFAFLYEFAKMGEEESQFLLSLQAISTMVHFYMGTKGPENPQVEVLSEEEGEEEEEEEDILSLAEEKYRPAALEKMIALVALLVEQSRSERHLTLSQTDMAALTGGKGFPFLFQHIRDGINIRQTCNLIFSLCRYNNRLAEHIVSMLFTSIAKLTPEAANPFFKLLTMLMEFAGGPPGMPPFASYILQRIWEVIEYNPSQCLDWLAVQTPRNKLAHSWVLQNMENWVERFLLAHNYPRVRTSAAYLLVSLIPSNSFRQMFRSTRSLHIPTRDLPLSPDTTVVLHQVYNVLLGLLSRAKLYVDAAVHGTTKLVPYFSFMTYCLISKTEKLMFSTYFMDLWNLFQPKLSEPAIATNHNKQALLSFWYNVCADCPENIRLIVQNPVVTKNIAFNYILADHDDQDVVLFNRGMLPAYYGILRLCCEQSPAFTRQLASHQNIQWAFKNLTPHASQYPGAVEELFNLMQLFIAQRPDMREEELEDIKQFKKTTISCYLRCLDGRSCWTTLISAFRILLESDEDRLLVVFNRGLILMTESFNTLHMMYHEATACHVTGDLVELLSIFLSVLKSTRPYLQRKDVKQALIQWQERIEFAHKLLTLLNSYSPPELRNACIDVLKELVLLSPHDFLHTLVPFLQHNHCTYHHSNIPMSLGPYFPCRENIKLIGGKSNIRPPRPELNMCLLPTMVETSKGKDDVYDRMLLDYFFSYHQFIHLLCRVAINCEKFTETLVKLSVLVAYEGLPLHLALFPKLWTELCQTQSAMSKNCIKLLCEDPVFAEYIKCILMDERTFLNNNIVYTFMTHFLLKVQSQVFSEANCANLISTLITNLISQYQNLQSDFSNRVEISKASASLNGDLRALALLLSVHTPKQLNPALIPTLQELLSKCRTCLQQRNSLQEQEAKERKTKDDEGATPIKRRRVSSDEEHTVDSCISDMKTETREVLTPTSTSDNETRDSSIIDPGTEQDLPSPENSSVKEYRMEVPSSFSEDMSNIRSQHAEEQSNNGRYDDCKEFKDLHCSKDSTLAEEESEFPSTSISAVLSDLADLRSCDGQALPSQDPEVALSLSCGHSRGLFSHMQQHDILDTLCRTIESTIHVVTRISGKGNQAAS

O=C(CCl)N1CCN(C(=O)Nc2ccccc2)CC1
inactive: [1] -0.102 | [2] -0.282 | [3] 0.184 | [4] -0.0496 | [5] 0.0949
